The values that follow come from ChEMBL document CHEMBL1157539, “Thousands of chemical starting points for antimalarial lead identification” (Nature, 2010).

As a reminder, the Inhibition is the change of the read-out against control, counted positive when it falls. Low values mean little suppression, high ones strong suppression.

SMILES strings stand for the structures.

The test system of one experiment is Plasmodium falciparum. The experiment is described as follows: GSK_TCMDC: Inhibition of Plasmodium falciparum 3D7 in whole red blood cells, using parasite LDH activity as an index of growth. Test compounds present at 2uM. In kind it is functional.
Take `CN(C(=O)c1snnc1-c1ccccc1)C1CCN(CCCCCNC(=O)/C=C/c2ccc(Cl)c(Cl)c2)CC1`: the Inhibition stood at 96%.
Still for that read-out and setting: for `O=C(Nc1ccc(Cl)c(C(F)(F)F)c1)c1ccc(C(=O)Nc2ccc(Cl)c(C(F)(F)F)c2)cc1` the value was 88%; for `O=C(O)C(F)(F)F.O=S(=O)(NCCN1CCCC1)c1ccc(-c2ccc(CNC3Cc4ccccc4C3)cc2)cc1`, 99%.
For the compound `COc1cc(N(Cc2ccccc2C)S(=O)(=O)Cc2ccccc2[N+](=O)[O-])c(OC)cc1Cl`, the Inhibition came out at 94%.
Still for that read-out and setting: for `COc1ccc2nccc([C@@H](O)CN3CCC(NC(=O)c4cc5ccccc5[nH]4)CC3)c2c1.CS(=O)(=O)O` the value was 96%; for `Cc1ccc(O)c(CN2CCCC(COC(c3ccc(F)cc3)c3ccc(F)cc3)C2)c1` (stereo not drawn), 98%.
On to `CN(C)Cc1ccc2cc(NC(=O)c3ccc(-c4ccc(Cl)cc4)cc3)ccc2n1.O=C(O)C(F)(F)F`, for which the Inhibition worked out at 86%.
On to `COc1cccc(C(=O)Nc2nc3c(s2)CCN(Cc2ccccc2N2CCNCC2)CC3)c1.O=C(O)C(F)(F)F`, for which the Inhibition is 89%.
In the case of `Cc1cccc2nc(-c3cccc(-c4ccc(CN5CCC(C(N)=O)CC5)cc4)c3)[nH]c12.O=C(O)C(F)(F)F`, the Inhibition was 89%.
Consider `C[C@@H](NC(=O)NC(CCN1CCC2(CC1)CN(S(C)(=O)=O)c1ccccc12)c1ccc(Cl)c(Cl)c1)c1ccccc1` (stereo partly drawn), for which the Inhibition is listed as 92%.
Compound `CC(=O)Nc1ncc(C(=O)Nc2ccc(-c3cccc(-c4nc5cc(C(F)(F)F)ccc5[nH]4)c3)cc2)s1` displayed an Inhibition of 100%.
In turn, `COc1cc(C2=NN(S(=O)(=O)c3c(Cl)cc(Cl)cc3Cl)CCCC2)ccc1Cl` showed an Inhibition of 98%.
With `CCC1CCCCN1S(=O)(=O)c1ccc(NC(=O)c2cc(C)on2)cc1` (stereo not drawn), the Inhibition is recorded as 86%.
Still for that read-out and setting: then `ON=C(c1nc2ccccc2[nH]1)c1nc2ccccc2[nH]1`, with 93%.
For the compound `O=c1cc(NCCC(CNCc2cc3ccccc3o2)NCc2cc(Br)cc(Br)c2)[nH]c2ccccc12` (stereo not drawn), the Inhibition amounted to 100%.
The compound `COc1ccc(CNCc2ccccc2)cc1-c1cccc(S(=O)(=O)NCCN2CCCC2)c1.O=C(O)C(F)(F)F` yielded an Inhibition of 98%.
Take `N#Cc1ccc(CN2CCC(Oc3ccc(NC(=O)c4cccs4)cc3)C2)cc1.O=C(O)C(F)(F)F` (stereo not drawn): the Inhibition came to 82%.
Consider `CCOc1cc(Cl)c(C(C)NC(=O)c2ccccc2)cc1OCC` (stereo not drawn), for which the Inhibition was 91%.
Still for that read-out and setting: then `Cc1ccc(C)c2sc(N(CCCn3ccnc3)C(=O)c3ccco3)nc12.Cl`, with 96%.
`CCC1(CC)N=C(N)N=C(N)C1c1ccc(Cl)c(Cl)c1.Cl` (stereo not drawn) yielded an Inhibition of 98%.
With `COc1ccc2nc(/N=C3\NC(c4ccccn4)(c4ccccn4)C(=O)N3C)[nH]c2c1`, the Inhibition is 99%.
Turning to `O=C(O)C(F)(F)F.O=[N+]([O-])c1cccc(CNC2CCN(Cc3ccc(-c4ccccc4)cc3)CC2)c1`, the Inhibition is recorded as 100%.
Same read-out and setting: for `CCC(=O)Oc1ccc(NC(=O)c2cccc(OC)c2)cc1` the value was 98%; for `CN1CCN(Cc2ccc(-c3ccc4c(Nc5cc(O)c(Cl)cc5F)ccnc4c3)o2)CC1`, 100%; for `CCOc1cc(C(C)C)ccc1N1CCN(CCCCNC(=O)c2ccc(NC(=O)c3ccc(Cl)cc3)cc2)CC1`, 100%.
`Cc1ccc(Cc2c(N)nc3nc(N)nc(N)c3c2C)cc1.Cl` came in with an Inhibition of 95%.
Compound `NC1=Nc2ccc(Cl)cc2C1(O)c1ccccc1` (stereo not drawn) came in with an Inhibition of 100%.
Compound `C=CCc1cc(Br)ccc1OCCCOc1c(N)nc(N)nc1N.Cl` had an Inhibition of 92%.
Compound `CC(C)CNCc1ccc(-c2cccc(CN(CCCN3CCN(C)CC3)C(=O)/C=C/c3ccccc3)c2)cc1.O=C(O)C(F)(F)F` registered an Inhibition of 95%.
`COc1ccc(-c2nc(NC(=O)COc3ccc(C(C)=O)cc3)sc2C)cc1` gave an Inhibition of 98%.
On to `O=C(Nc1ccc(C(F)(F)F)cc1)c1cccc(S(=O)(=O)NC2CCN(Cc3ccccc3)C2)c1.O=C(O)C(F)(F)F` (stereo not drawn), for which the Inhibition was found to be 88%.
With `O=C(Cn1c(SCc2cccc(F)c2F)cc(=O)c2ccccc21)N(CCN1CCCCC1)Cc1ccc(-c2ccc(C(F)(F)F)cc2)cc1.O=C(O)C(O)C(O)C(=O)O`, the Inhibition is given as 99%.
In turn, `CC(C)CCN1CCCN(Cc2ccc(C(=O)Nc3ccc(C(C)(C)C)cc3)cc2)CC1.O=C(O)C(F)(F)F` gave an Inhibition of 92%.
With `NS(=O)(=O)c1cccc(-c2ccc3nccc(-c4cccc(S(N)(=O)=O)c4)c3c2)c1`, the Inhibition was 98%.
For `COc1ccc(CNC2Cc3ccccc3C2)cc1-c1ccc(S(=O)(=O)NCCc2ccccn2)s1.O=C(O)C(F)(F)F`, the Inhibition stood at 92%.
On to `Cl.O=c1ccc2ncc(Cl)c3c2n1CC3CN1CCC(NCc2cc3c(cn2)OCCO3)CC1` (stereo not drawn), for which the Inhibition worked out at 96%.
As to `COc1ccc(Oc2cnc(N)nc2N)c(C(C)C)c1`, the Inhibition is given as 97%.
On to `CC1(C)NC(N)=NC(=N)N1OCOc1ccc(Cl)cc1.Cl`, for which the Inhibition is listed as 94%.
`O=C(Nc1nc2cc(S(=O)(=O)NCCc3ccc(F)cc3)ccc2n1CCCn1ccnc1)c1ccc(Cl)cc1.O=C(O)C(F)(F)F`: the Inhibition was 100%.

Another experiment concerns Plasmodium falciparum. The experiment is described as follows: GSK_TCMDC: Inhibition of Plasmodium falciparum Dd2 in whole red blood cells, using parasite LDH activity as an index of growth. Test compounds present at 2uM. In kind it is functional.
`CN(C(=O)c1snnc1-c1ccccc1)C1CCN(CCCCCNC(=O)/C=C/c2ccc(Cl)c(Cl)c2)CC1`: the Inhibition worked out at 58%.
The compound `O=C(Nc1ccc(Cl)c(C(F)(F)F)c1)c1ccc(C(=O)Nc2ccc(Cl)c(C(F)(F)F)c2)cc1` yielded an Inhibition of 27%.
For `O=C(O)C(F)(F)F.O=S(=O)(NCCN1CCCC1)c1ccc(-c2ccc(CNC3Cc4ccccc4C3)cc2)cc1`, the Inhibition was 91%.
The same measure, in the same setting: then `COc1cc(N(Cc2ccccc2C)S(=O)(=O)Cc2ccccc2[N+](=O)[O-])c(OC)cc1Cl`, with 44%.
The compound `COc1ccc2nccc([C@@H](O)CN3CCC(NC(=O)c4cc5ccccc5[nH]4)CC3)c2c1.CS(=O)(=O)O` displayed an Inhibition of 55%.
Compound `Cc1ccc(O)c(CN2CCCC(COC(c3ccc(F)cc3)c3ccc(F)cc3)C2)c1` (stereo not drawn) yielded an Inhibition of 98%.
In the case of `CN(C)Cc1ccc2cc(NC(=O)c3ccc(-c4ccc(Cl)cc4)cc3)ccc2n1.O=C(O)C(F)(F)F`, the Inhibition amounted to 30%.
Compound `COc1cccc(C(=O)Nc2nc3c(s2)CCN(Cc2ccccc2N2CCNCC2)CC3)c1.O=C(O)C(F)(F)F` came in with an Inhibition of 11%.
Still for that read-out and setting: then `Cc1cccc2nc(-c3cccc(-c4ccc(CN5CCC(C(N)=O)CC5)cc4)c3)[nH]c12.O=C(O)C(F)(F)F`, with 9%; and `C[C@@H](NC(=O)NC(CCN1CCC2(CC1)CN(S(C)(=O)=O)c1ccccc12)c1ccc(Cl)c(Cl)c1)c1ccccc1` (stereo partly drawn), with 88%; and `CC(=O)Nc1ncc(C(=O)Nc2ccc(-c3cccc(-c4nc5cc(C(F)(F)F)ccc5[nH]4)c3)cc2)s1`, with 92%.
Still for that read-out and setting: for `COc1cc(C2=NN(S(=O)(=O)c3c(Cl)cc(Cl)cc3Cl)CCCC2)ccc1Cl` the value was 97%.
`CCC1CCCCN1S(=O)(=O)c1ccc(NC(=O)c2cc(C)on2)cc1` (stereo not drawn) yielded an Inhibition of 53%.
On the same count and under the same terms, for `ON=C(c1nc2ccccc2[nH]1)c1nc2ccccc2[nH]1` the value was 68%; for `O=c1cc(NCCC(CNCc2cc3ccccc3o2)NCc2cc(Br)cc(Br)c2)[nH]c2ccccc12` (stereo not drawn), 94%.
Still for that read-out and setting: then `COc1ccc(CNCc2ccccc2)cc1-c1cccc(S(=O)(=O)NCCN2CCCC2)c1.O=C(O)C(F)(F)F`, with 36%; and `N#Cc1ccc(CN2CCC(Oc3ccc(NC(=O)c4cccs4)cc3)C2)cc1.O=C(O)C(F)(F)F` (stereo not drawn), with 65%; and `CCOc1cc(Cl)c(C(C)NC(=O)c2ccccc2)cc1OCC` (stereo not drawn), with 49%.
Same read-out and setting: for `Cc1ccc(C)c2sc(N(CCCn3ccnc3)C(=O)c3ccco3)nc12.Cl` the value was 63%; for `CCC1(CC)N=C(N)N=C(N)C1c1ccc(Cl)c(Cl)c1.Cl` (stereo not drawn), 20%; for `COc1ccc2nc(/N=C3\NC(c4ccccn4)(c4ccccn4)C(=O)N3C)[nH]c2c1`, 98%.
`O=C(O)C(F)(F)F.O=[N+]([O-])c1cccc(CNC2CCN(Cc3ccc(-c4ccccc4)cc3)CC2)c1` returned an Inhibition of 96%.
Regarding `CCC(=O)Oc1ccc(NC(=O)c2cccc(OC)c2)cc1`, the Inhibition is 3%.
Still for that read-out and setting: for `CN1CCN(Cc2ccc(-c3ccc4c(Nc5cc(O)c(Cl)cc5F)ccnc4c3)o2)CC1` the value was 99%; for `CCOc1cc(C(C)C)ccc1N1CCN(CCCCNC(=O)c2ccc(NC(=O)c3ccc(Cl)cc3)cc2)CC1`, 97%.
On to `Cc1ccc(Cc2c(N)nc3nc(N)nc(N)c3c2C)cc1.Cl`, for which the Inhibition is 8%.
As for `NC1=Nc2ccc(Cl)cc2C1(O)c1ccccc1` (stereo not drawn), the Inhibition worked out at 51%.
With `C=CCc1cc(Br)ccc1OCCCOc1c(N)nc(N)nc1N.Cl`, the Inhibition was found to be 0%.
The compound `CC(C)CNCc1ccc(-c2cccc(CN(CCCN3CCN(C)CC3)C(=O)/C=C/c3ccccc3)c2)cc1.O=C(O)C(F)(F)F` had an Inhibition of 93%.
As for `COc1ccc(-c2nc(NC(=O)COc3ccc(C(C)=O)cc3)sc2C)cc1`, the Inhibition came out at 58%.
Still for that read-out and setting: then `O=C(Nc1ccc(C(F)(F)F)cc1)c1cccc(S(=O)(=O)NC2CCN(Cc3ccccc3)C2)c1.O=C(O)C(F)(F)F` (stereo not drawn), with 0%; and `O=C(Cn1c(SCc2cccc(F)c2F)cc(=O)c2ccccc21)N(CCN1CCCCC1)Cc1ccc(-c2ccc(C(F)(F)F)cc2)cc1.O=C(O)C(O)C(O)C(=O)O`, with 82%.
In turn, `CC(C)CCN1CCCN(Cc2ccc(C(=O)Nc3ccc(C(C)(C)C)cc3)cc2)CC1.O=C(O)C(F)(F)F` had an Inhibition of 12%.
Consider `NS(=O)(=O)c1cccc(-c2ccc3nccc(-c4cccc(S(N)(=O)=O)c4)c3c2)c1`, for which the Inhibition came out at 99%.
Compound `COc1ccc(CNC2Cc3ccccc3C2)cc1-c1ccc(S(=O)(=O)NCCc2ccccn2)s1.O=C(O)C(F)(F)F` had an Inhibition of 22%.
The same measure, in the same setting: for `Cl.O=c1ccc2ncc(Cl)c3c2n1CC3CN1CCC(NCc2cc3c(cn2)OCCO3)CC1` (stereo not drawn) the value was 29%; for `COc1ccc(Oc2cnc(N)nc2N)c(C(C)C)c1`, 0%.
Consider `CC1(C)NC(N)=NC(=N)N1OCOc1ccc(Cl)cc1.Cl`, for which the Inhibition was found to be 96%.
`O=C(Nc1nc2cc(S(=O)(=O)NCCc3ccc(F)cc3)ccc2n1CCCn1ccnc1)c1ccc(Cl)cc1.O=C(O)C(F)(F)F` came in with an Inhibition of 55%.
